Measured values published in PubChem BioAssay AID488899 (Broad Institute, 2010).
Among all 330,000 compounds or so, about 2,800 (0.85%) were called active. Many of the other results were omitted from the sample, so actives are more common in it than they were. Values without a mark were called inactive.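 How the source made its calls: active means mean inhibition across replicates of 60% or more, whatever share of single replicates reaches that level; inconclusive means some that reach 60%, reason not given; inactive means mean inhibition across replicates below 60%.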

Experiment: MITF transcriptional activity suppression – cell-based, SK-MEL-5, single point, luciferase, primary screen (AID 488899)
Details: SK-MEL-5 TRPM1 promoter luciferase, 24 h; at 12.5 µM; active compounds read high

Row | Compound | inhibition
1 | Cc1ccc(CN2CCN(c3ncccn3)CC2)c(C)c1 | 4.53%
2 | O=C(NCC1(N2CCCCC2)CCCCC1)c1cccc(S(=O)(=O)Nc2ccccc2Cl)c1 | -26.7%
3 | COCC(=O)Nc1c(C(=O)N2CCCC2)oc2ccccc12 | -5.06%
4 | CCC1=Nc2cc(C(=O)NCCN3CCCC3)ccc2Sc2ccc(C)cc21 | -15.3%
5 | CNN/C(N=Cc1ccc([N+](=O)[O-])s1)=N\S(=O)(=O)c1cc(C)c(Cl)cc1SCc1ccccc1 | 24.1%
6 | Cc1ccc(SCC(=O)NC(=O)NCc2ccco2)c(C)c1 | 9.21%
7 | O=C(O)c1ccc(S(=O)(=O)c2ccccc2)s1 | 11.8%
8 | Cn1c(=O)c2c(n(Cc3ccccc3)c1=O)NC(=O)C2CC(=O)N1CCc2ccccc2C1 (stereo unspecified) | -5.67%
9 | CC(C)(C)c1nnc2sc(SCC(O)=C(C#N)c3nc4ccccc4[nH]3)nn2c1=O | -7.27%
10 | COC(=O)Cn1nc(-c2ccccc2)c2cc(Cl)ccc21 | -4.99%
11 | CCc1ccc(CNC(=O)C2CCN(c3nnc(C)c4c(C)n(-c5ccc(C)cc5)nc34)CC2)cc1 | 96.1% (active)
12 | CCN1CCN(C(=O)CSc2ccc(C)cc2)CC1 | -21.2%
13 | C=CCNc1nnc(SCC(=O)N2CCCCC2)c2ccccc12 | 11.5%
14 | Cc1cc(-c2n[nH]c(=S)n2/N=C/C(Br)=C/c2ccccc2)n[nH]1 | 71.3% (active)
15 | COC(=O)COc1ccc2c(=O)c(Oc3ccccc3Br)coc2c1 | -0.261%
16 | O=C(c1cccc(S(=O)(=O)N2CCCCCC2)c1)N1CCN(Cc2ccccc2)CC1 | -3.86%
17 | CC(=O)c1ccc(N2CCN(C(=O)CCNC(=O)Cn3ccc4ccccc4c3=O)CC2)cc1 | 0.055%
18 | O=C(CCc1ccccc1Cl)Nc1ccc(S(=O)(=O)Nc2nccs2)cc1 | 12.4%
19 | CCC1([N+](=O)[O-])COC(c2ccc(C(C)C)cc2)OC1 (stereo unspecified) | -55.6%
20 | CC1=NNC(=O)C1CCC(=O)N/N=C(\C)c1ccc(Cl)cc1 (stereo unspecified) | 2.4%
21 | Cc1ccc(C(=O)Nc2ccc(NC(=O)c3cccs3)cc2)c(C)c1 | -4.59%
22 | O=C(Nc1ccc(-c2csc(Nc3cccc(C(F)(F)F)c3)n2)cc1)c1cccc(C(F)(F)F)c1 | -14.9%
23 | CCOc1cc(N2CCOCC2)c(OCC)cc1NC(=O)COc1cccc2cccnc12 | 83.8% (active)
24 | CSc1ccccc1NC(=O)C(C)N1C(=O)c2ccccc2S1(=O)=O (stereo unspecified) | 0.029%

Row | Compound | inhibition
25 | COc1ccc(CCN2CC(C(=O)OCC(=O)NCc3ccccc3Cl)CC2=O)cc1OC (stereo unspecified) | -2.95%
26 | C[C@@H](NC(=O)c1nc[nH]c1C(=O)N1CCN(C(=O)OC(C)(C)C)CC1)c1ccccc1 | -1.66%
27 | COc1cc(OC)cc(C(=O)N[C@H](C(=O)NNC(=O)c2ccc(Br)cc2)C(C)C)c1 | 13.3%
28 | Cc1csc(NC(=O)CSc2nnc(-c3cccnc3)o2)n1 | -14.8%
29 | COCCSc1nnc(NC(=O)CCS(=O)(=O)Cc2ccccc2)s1 | -6.5%
30 | COc1cc(CC(=O)Nc2nc(-c3ccc(F)c(F)c3)cs2)cc(OC)c1OC | 0.159%
31 | CCN(CC)S(=O)(=O)c1cc(C(=O)Nc2cc(S(=O)(=O)N3CCOCC3)ccc2N2CCCC2)ccc1F | 6.91%
32 | Cc1c(NC(=O)Nc2ccccc2Cl)sc(=S)n1C | -9.97%
33 | CC(=O)c1ccc(S(=O)(=O)N2CCN(c3nc4c(C)c(C)ccc4cc3C#N)CC2)cc1 | 3.2%
34 | COC(=O)Cc1[nH]n(-c2nc3ccccc3s2)c(=O)c1C(C)=Nc1ccc(OC)cc1 | 95.4% (active)
35 | COc1ccc(C(=O)/C=C/Nc2ccccn2)cc1 | 67.5% (active)
36 | CC(C)C(C(=O)NC1CCCCC1)N(CC1CCCO1)C(=O)CNS(=O)(=O)c1ccc(F)cc1 (stereo unspecified) | 10.3%
37 | CCCCNC(=O)C(C)N(CCN(C)C)C(=O)CCCCCN1C(=O)NC(c2ccc(Cl)cc2)C(C(=O)OCc2ccccc2)=C1C (stereo unspecified) | 94.5% (active)
38 | COc1ccc(CNC(=O)C[C@H]2C[C@H](C(=O)N3CCOCC3)[C@@]3(CCC4CCCC4)c4[nH]c5ccc(Cl)cc5c4CCN3C2=O)cc1OC | 72.7% (active)
39 | Cc1ccc(S(=O)(=O)N2CCN(C(=O)c3cc(S(=O)(=O)N4CCOCC4)ccc3F)CC2)cc1 | 3.63%
40 | Nc1ccc(-n2nncc2-c2ccco2)cc1 | -11.2%
41 | Cc1c(Cl)c([N+](=O)[O-])nn1Cc1ccc(C(=O)N/N=C\c2cc(Cl)ccc2O)o1 | 65.8% (active)
42 | C[C@@H]1C[C@@H]2O[C@H]2/C=C\C=C\C(=O)Cc2c(Cl)c(O)cc(O)c2C(=O)O1 | 71.8% (active)
43 | CCN(C(=O)COC(=O)Cc1c(F)cccc1Cl)c1c(N)n(Cc2ccccc2)c(=O)[nH]c1=O | -2.14%
44 | NN=C(NN=Cc1ccccc1)c1ccccc1 | -40.6%
45 | O=C(Cn1cnc2ccccc2c1=O)NCC1COc2ccccc2O1 (stereo unspecified) | -4.59%
46 | CC(C)c1ccc(S(=O)(=O)N2CCN(C(=O)CN3C(=O)NC(C)(c4ccccc4)C3=O)CC2)cc1 (stereo unspecified) | -4.8%
47 | CC(=O)c1ccc(S(=O)(=O)N2CCC3(CC2)OCCO3)cc1 | 8.67%
48 | COc1ccc(CN2CCNC(=O)C2CC(=O)NCc2cn[nH]c2-c2ccccc2)c(F)c1 (stereo unspecified) | -6.25%

Row | Compound | inhibition
49 | CC(C)(C)OC(=O)NC(Cc1ccccc1)C(=O)NC(CSC1CCCCO1)C(=O)NN (stereo unspecified) | -5.98%
50 | O=C(/C=C/c1ccc([N+](=O)[O-])o1)NNC(=O)c1ccc(F)cc1 | 80.8% (active)
51 | COc1ccc(C2NCCCC2c2ccccc2)cc1 (stereo unspecified) | 14.7%
52 | CCOC(=O)c1ccccc1NC(=O)CSc1nc2c(sc(=S)n2CC)c(=O)[nH]1 | -3.35%
53 | O=C(COC(=O)c1ccc([N+](=O)[O-])cc1Cl)NC(=O)c1ccccc1 | -3.45%
54 | COc1ccc(NC(=O)/C(Cl)=C(/Cl)S(=O)Cc2ccc(C)cc2)cn1 (stereo unspecified) | 113% (active)
55 | CN(C)CCN=c1cc(-c2ccccc2)oc2ccc(Cl)cc12 | -36.2%
56 | COc1cc(O)c2c(=O)c3c(O)c(O)ccc3oc2c1OC | -1.36%
57 | COc1ccc(C(=O)Nc2ccccc2C(=O)N/N=C/c2ccc(O)c(OC)c2)cc1 | 73.3% (active)
58 | COc1cc2c(cc1OC)C(Nc1ccc(S(N)(=O)=O)cc1)=NC(C)(C)C2 | 12.1%
59 | CC(=O)Nc1ccc(NC(=O)C(C)n2c3ccccc3c3nc(=O)cc(C)n32)cc1 (stereo unspecified) | 11.5%
60 | Cc1ccccc1N1CCN(C(=O)c2cccnc2)CC1 | 2.88%
61 | CCc1ccc(OCC2c3cc(OC)c(OC)cc3CCN2C(C)=O)cc1 (stereo unspecified) | -0.63%
62 | COc1ccccc1N1CCN(S(=O)(=O)c2ccc(Cl)cc2)CC1 | 8.65%
63 | CCOC(=O)N1CCN(C(=O)c2ccc3c(=O)n(CCc4ccc(OC)c(OC)c4)c(=O)[nH]c3c2)CC1 | 2.29%
64 | COc1ccccc1NC(=O)CCCc1c[nH]c2ccccc12 | -1.28%
65 | C=CCn1c(C)cc(C2=NNC(=NCC)SC2)c1C | 98.4% (active)
66 | O=C(O)c1ccc(Cn2cnc3c(=S)nc[nH]c32)cc1 | -0.814%
67 | COCCn1c(=NC(=O)c2ccccc2[N+](=O)[O-])sc2cc(S(C)(=O)=O)ccc21 | -52%
68 | Cc1ccc(C)c(S(=O)(=O)N(C)c2ccc(OC(=O)C3CCN(C(=O)c4ccc(F)cc4)CC3)cc2)c1 | -0.817%
69 | COc1ccc2c(c1)c(=Cc1ccc(N(C)C)cc1)c1cc(-c3ccccc3)[n+](C)n12 | 95.7% (active)
70 | COc1cccc2c1C(=O)c1c(O)c3c(c(O)c1C2=O)CC(O)(C(C)=NNC(=O)c1ccc(Cl)c(Cl)c1)CC3OC1CC(N)C(O)C(C)O1 (stereo unspecified) | 82.2% (active)
71 | COc1ccc(NC(=O)COC(=O)c2ccncc2)c(OC)c1 | -6.34%
